This is a sample that favours compounds with a hit; in the whole collection about 5.6% have one here.
CtBP-E1A blk = qHTS Assay for Inhibitors of the CtBP/E1A Interaction; activity change, % (concentration not given with the values); CtBP / adenovirus E1A interaction (AlphaScreen); actives 0.49% (n = 340,000); AlphaScreen GST-E1A/His-CtBP binding, 1536-well; active compounds read low; AID 651724, 2012; in the data active = activity change below about -65%; inconclusive = mostly about -30% to -63%
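GST-E1A and His-tagged CtBP (125 nM each as 5X stock) were preincubated with pin-transferred compound for 2 h at 37 °C in the dark, then glutathione donor and nickel acceptor beads were added for 1 h before AlphaScreen reading.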
Gal4-VP16 FLuc = VP16 counterscreen qHTS for inhibitors of ROR gamma transcriptional activity; Drosophila S2 Gal4-VP16 UAS-luciferase, luminescence, 20 h; Potency, µM (highest dose often 53.6 µM), without a hit: top-dose activity, negative = inhibition, hits mostly inhibitors; actives 3.5% (n = 310,000); AID 2546, 2010;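 also: Gal4-VP16 expression switched on by copper sulfate through the metallothionein promoter; potency is read from the fitted curve at half-maximal effect; nearly all actives have a fitted effect of over 50% in size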
PKM2 act = qHTS Assay for Activators of Human Muscle isoform 2 Pyruvate Kinase; Pyruvate kinase PKM (Homo sapiens), P14618; purified PKM2, Kinase-Glo ATP luminescence, activation; response scale: 0% is enzyme alone, no compound; Potency, µM (highest dose often 57.5 µM), for the others: at the top dose activation, actives largely listed as activators; actives 0.34% (n = 260,000); AID 1631, 2009; also: potency is read from the fitted curve at half-maximal effect; nearly all actives have a fitted effect of over 55% in size
Target sequence (P14618 whole entry, looked up, canonical isoform): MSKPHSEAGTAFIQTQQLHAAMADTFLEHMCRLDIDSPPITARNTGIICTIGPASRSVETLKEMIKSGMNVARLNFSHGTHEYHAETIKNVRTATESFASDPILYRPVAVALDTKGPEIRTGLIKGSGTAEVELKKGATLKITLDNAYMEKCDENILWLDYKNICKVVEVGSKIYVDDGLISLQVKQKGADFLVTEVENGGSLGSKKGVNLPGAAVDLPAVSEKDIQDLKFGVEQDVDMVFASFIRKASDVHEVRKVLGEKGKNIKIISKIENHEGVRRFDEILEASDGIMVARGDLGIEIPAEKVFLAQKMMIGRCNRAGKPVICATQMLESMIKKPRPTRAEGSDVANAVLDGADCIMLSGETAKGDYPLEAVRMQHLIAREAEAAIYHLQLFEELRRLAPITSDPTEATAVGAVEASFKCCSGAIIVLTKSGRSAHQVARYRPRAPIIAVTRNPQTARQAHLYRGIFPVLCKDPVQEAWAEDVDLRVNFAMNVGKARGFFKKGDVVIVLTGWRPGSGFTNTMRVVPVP
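ATP formation by purified human PK-M2, quantified via coupled luciferase luminescence after 1 h at room temperature with 0.1 mM ADP and 0.5 mM PEP final.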
RORg inh = qHTS for inhibitors of ROR gamma transcriptional activity; Nuclear receptor ROR-gamma (Mus musculus), P51450; Drosophila S2 Gal4-RORgamma UAS-luciferase reporter, 20 h; Potency, µM (highest dose often 53.6 µM), without a hit: at the highest dose activity change, negative = inhibition, actives largely listed as inhibitors; actives 5.4% (n = 310,000); also: potency is read from the fitted curve at half-maximal effect; nearly all actives have a fitted effect of over 60% in size
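Read-out: Photinus luciferase luminescence; inhibitors lower reporter signal. Insect Schneider cells with Gal4-ROR gamma fusion under metallothionein promoter, UAS reporter; 700 uM final copper sulfate induction, 20 hr, ambient temperature.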
Six1-Eya2 inh = qHTS Assay for Inhibitors of the Six1/Eya2 Interaction | AID 651725, 2012 | activity change, % (concentration not given with the values) | AlphaScreen GST-Six1/His-Eya2 binding, biochemical; active compounds read low | Homeobox protein SIX1 (Homo sapiens) + Protein phosphatase EYA2 (Homo sapiens), … | actives 0.56% (n = 360,000); in the data active = activity change below about -65%; inconclusive = mostly about -30% to -63%
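Homogeneous AlphaScreen proximity assay pairing GST-Six1 with His-tagged Eya2 (added as 5X mix: 250 nM and 500 nM) in 50 mM Tris pH 8.0, 300 mM NaCl, 1 mM TCEP. Glutathione donor and nickel acceptor beads; 1 h, 37 °C, dark.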
* marks the source's active call; other numbers are inactive results; u = inconclusive; x = no result given; [ ] = dose if it differs, or a comment. Unless noted, calls follow the shape of the dose curve; as a rule, active = well fitted curve in the direction sought with a large enough effect; inconclusive = small, poorly fitted or top-dose-only effect, or another doubt; inactive = no such curve, though single readings can be large; an effect the other way counts as inactive or inconclusive. % is scaled to controls: 0 for no effect and ±100 for the full control effect.

SMILES | CtBP-E1A blk | Gal4-VP16 FLuc | PKM2 act | RORg inh | Six1-Eya2 inh
O=C(Cc1csc(N2CCOCC2)n1)N/N=C/c1ccc(O)c(O)c1O | u | -7% | u | -1% | -73*
CCc1nnc(NC(=O)c2ncc(Cl)c(Cl)c2Cl)s1 | -4 | 4µM* | -5% | 3.2µM* | 10
O=C(Nc1nccs1)c1ccc(COc2ccc(F)cc2)o1 | 5 | u | 0% | u | -6
C(=N\Nc1nc2ccccc2[nH]1)/c1ccncc1 | -2 | u | 1% | 15% | -10
CCOc1ccc(N2C(=O)CC(SCc3nc4ccccc4[nH]3)C2=O)cc1 (stereo not drawn) | -6 | u | 21% | 11µM* | -13
CCOC(=O)c1ccc(NC(=O)c2nc[nH]c2C(=O)N2CCN(c3ccccc3)CC2)cc1 | -1 | u | -2% | u | 1
COC(=O)Cc1[nH]n(-c2nc3ccccc3s2)c(=O)c1C(C)=Nc1ccc(C)cc1 | -1 | -22% | -18% | u | -5
COc1ccc([N+](=O)[O-])c(OC)c1C(=O)NC(=O)Nc1c(F)c(F)c(F)c(F)c1F | x | -3% | x | -3% | -5
O=C1c2cccc3c([N+](=O)[O-])ccc(c23)C(=O)N1CCc1ccccn1 | 6 | -1% | 0% | -9% | 4
CN(c1ccccc1)c1nc(N2CCCC2)nc(-n2ccnc2)n1 | -4 | 11µM* | 1% | 4.5µM* | -7
CCOC(=O)C1CCCN(Cc2nc(N)nc(Nc3ccc(OC)cc3)n2)C1 (stereo not drawn) | -6 | -4% | -3% | -27% | -4
CC(C)N(Cc1nc(COc2ccccc2)no1)Cc1nccn1C | x | 23% | 5% | u | -3
COC(=O)/C=C/C(=O)Nc1ccc(O)c(Cl)c1 | 1 | u | 3% | u | -3
CC1=C(C(=O)OC(C)C)C(c2cccs2)NC(=S)N1 (stereo not drawn) | -10 | u | 18% | 13µM* | -7
COc1ccc(/C=N/NC(=O)CC(=O)NCCc2ccccc2)cc1OC | -12 | -3% | -2% | -5% | -2
CN1C=CC(=C2C(=O)c3ccccc3C2=O)C=C1 | x | u | 0% | u | x
CC(=C/c1ccco1)/C=N/NC(=O)c1nnn(-c2nonc2N)c1CN(C)C | -2 | -9% | x | u | -13
Cc1c(C(=O)N(CCO)Cc2ccccc2)oc2c(F)cccc12 | 4 | 2% | 1% | 10% | -1
N#Cc1c(SCC(=O)Nc2nccs2)nc2c(c1-c1ccco1)CCCC2 | -2 | 2% | 23% | 10µM* | -2
O=C(c1nnsc1S(=O)(=O)c1ccc(Cl)cc1)N1CCOCC1 | 16 | 10µM* | 1% | 2.8µM* | 2
O=C(CNC(=O)c1cccc(F)c1)N/N=C/c1ccc([N+](=O)[O-])s1 | x | 1% | 0% | 15% | 3
COc1ccc(NC(=S)NCc2ccco2)c(OC)c1 | 2 | 4% | -2% | 10µM* | 6
CCN(CC)c1ccc(NC(=S)NC(=O)C2CCC2)cc1 | u | 6.3µM* | 2% | 1.8µM* | u
CCc1ccc(NC(=O)c2cnn3ccccc23)cc1 | -1 | u | -28% | 13µM* | 3
CC(C)OC(=O)CC1C(=O)NCCN1C(=S)NC(=O)c1cccs1 (stereo not drawn) | -7 | 11µM* | 6% | 2.5µM* | 7
SMILES | CtBP-E1A blk | Gal4-VP16 FLuc | PKM2 act | RORg inh | Six1-Eya2 inh
COc1cccc(NC(=S)NCc2ccccc2)c1 | x | 8.9µM* | -2% | 10µM* | -2
O=c1c2c(nc3c(-c4cccc5ccccc45)c[nH]n13)CCC2 | 2 | -8% | u | 3% | -1
O=S(=O)(NC1CCSc2ccccc21)c1ccc(Cl)nc1 (stereo not drawn) | -9 | 22% | 0% | 12% | -3
COc1ccc(OCC(=O)Nc2cc3oc4ccccc4c3cc2OC)cc1 | 3 | -6% | -4% | -19% | 3
CCOc1ccc(/C=N/NC(=O)c2ccccc2NC(=O)c2ccc(OC)cc2)cc1 | -3 | 7.1µM* | 4% | 7.1µM* | 2
Cc1cccc(CC2SC(N)=NC2=O)c1 (stereo not drawn) | 7 | -2% | 3% | -2% | 4
COc1ccc(N=C2c3ccccc3-c3ccc([N+](=O)[O-])cc32)cc1 | -30 | x | x | x | u
COc1ncc2nc(C)c(=O)n(CCc3ccccc3)c2n1 | x | 3% | x | 7% | x
CNC(=S)N/N=C(\C)c1ccc(Cl)c(Cl)c1 | -1 | 7.1µM* | 7% | 2.8µM* | -3
COc1cc(-c2cc(C(=O)Nc3ccc(S(=O)(=O)Nc4ncccn4)cc3)c3ccccc3n2)cc(OC)c1OC | -5 | 11µM* | 5% | -35% | 1
Cc1nn(-c2ccc(F)cc2)c(Cl)c1/C=N/NC(=O)c1cccs1 | -10 | -18% | 5% | u | -10
N#CC1=C(N)Oc2n[nH]c(-c3cccnc3)c2C1c1cc(F)ccc1F (stereo not drawn) | 17 | -6%[10 µM] | 10% | 5% | 6
CC(C(=O)NCCCc1ccccc1)c1ccc([N+](=O)[O-])cc1 (stereo not drawn) | -2 | u | 2% | 15% | 9
CNC(=S)NNC(=O)c1ccc(C(C)(C)C)cc1 | x | u | -1% | 2.2µM* | -16
O=C(Nc1nc2ccccc2n1CCOc1ccc(Cl)cc1)c1ccco1 | 1 | 2.5µM* | -1% | 1.4µM* | -1
COc1cc([N+](=O)[O-])ccc1-c1ccc(/C=N/NC(=O)c2ccccc2O)o1 | x | 4µM* | -3% | 1µM* | x
CCCCNC(=S)Nc1ccccc1F | 0 | u | 0% | 11µM* | -6
Cc1cnc(C(=O)Nc2nc(-c3ccccc3)cs2)cn1 | 0 | 4.5µM* | -8% | 4.5µM* | 2
CCCCCCCCCCCCCCCCCCCCCCCCCCCCCC | x | 7% | x | -9% | x
COc1ccc(CCNC(=O)COC(=O)c2ccc(C)s2)cc1 | 4 | x | x | x | 8
